# The list is not random: actives were taken first. Their share in the collection is about 8.3%.
# FMDV inh: foot and mouth disease virus antiviral activity. FMDV antiviral cell-based qHTS. Potency, µM (highest dose often 57.9 µM), without a hit: top-dose activity change, negative = inhibition, actives largely listed as inhibitors. 410,000 tested, 1.2% active; calls by dose curve; tested in HEK293T cells; note: read-out not given here; potency is the fitted concentration of half-maximal effect; nearly all actives have a fitted effect of over 45% in size
# HCV inhibitor: HCV inhibition; Potency, µM (highest dose often 41.8 µM), for inactives: at the highest dose activity change, negative = inhibition, actives largely listed as inhibitors; AID 651820; Huh7.5.1 HCVcc-Cre infection, luciferase reporter, 44 h; 340,000 tested, 3.4% active; note: potency is the fitted concentration of half-maximal effect
#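 Luciferase read-out (15 sec integration) after a 15 min room-temperature substrate step quantifies HCVcc-Cre infection. Cells, 1,000 per well, had compound added 4 h post-plating, then virus at ~0.5 moi, and were cultured 44 h.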
# HCMV inh: blocks human cytomegalovirus replication. HFF cells, HCMV-luciferase reporter, 72 h; stronger effect = lower value. activity change, negative = inhibition, % at 57.5 µM. 410,000 tested, 4.5% active; in the data active = activity change below about -60%; inconclusive = no clear call, values can overlap the other calls; inactive = above about -39%
#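 Screen run at 2 compound doses on HFFs infected with reporter HCMV, MOI 1 PFU/cell. Luciferase activity from cell lysates at 72 h post infection gave inhibition relative to buffer-only and Salinomycin wells.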
# MARV entry inh: Marburg virus entry inhibition; Marburg virus pseudotyped entry inhibition, cell reporter; Potency, µM (titrated, usually from 37.8 µM), without a hit: top-dose activity change, negative = inhibition, most hits filed as inhibitors; 300,000 tested, 1.8% active; AID 540276; calls by dose curve; tested in HEK293 cells; note: potency is the fitted concentration of half-maximal effect
# Lassa entry inh: inhibitors of Lassa virus binding or cell entry; Lassa virus pseudotype entry inhibition, cell reporter; Potency, µM (series often up to 37.9 µM), inactives show at the top dose activity change, negative = inhibition, usual class: inhibitors; 300,000 tested, 1.2% active; AID 540256; calls by dose curve; tested in HEK293 cells; note: potency is the fitted concentration of half-maximal effect; nearly all actives have a fitted effect of over 50% in size
# FBPA Giardia inh: inhibitors of Giardia lamblia fructose-1,6-bisphosphate aldolase; A8B2U2; purified Giardia FBPA; Potency, µM (highest dose often 59.6 µM), for the others: at the highest dose activity, negative = inhibition, actives largely listed as inhibitors; 290,000 tested, 0.71% active; note: potency is the fitted concentration of half-maximal effect; nearly all actives have a fitted effect of over 55% in size
# Target sequence (A8B2U2 whole entry, looked up): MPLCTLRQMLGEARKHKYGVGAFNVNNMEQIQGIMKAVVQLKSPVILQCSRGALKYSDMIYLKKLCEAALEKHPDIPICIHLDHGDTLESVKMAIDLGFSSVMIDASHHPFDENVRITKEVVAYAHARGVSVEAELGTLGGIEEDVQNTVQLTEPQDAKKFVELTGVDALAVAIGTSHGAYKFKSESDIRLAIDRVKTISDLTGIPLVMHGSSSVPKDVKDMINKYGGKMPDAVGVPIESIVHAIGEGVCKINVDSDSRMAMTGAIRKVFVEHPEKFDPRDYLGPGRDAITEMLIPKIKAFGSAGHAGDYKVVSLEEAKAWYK
#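 40 nM FBPA preincubated 10 min at RT with compound (up to 57.5 uM final), then substrate plus GAPDH/TPI/NAD/arsenate coupling and diaphorase/resazurin added. Fluorescence read after 20 min at RT, 525/598 nm.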
# Numbers without * were called inactive; ? = inconclusive; . = not tested or not shown; ! = repeats disagree; [ ] = another dose, or the depositor's remark. Unless noted, calls come from the whole dose curve; as a rule, active = well fitted curve in the direction sought with a large enough effect; inconclusive = small, poorly fitted or top-dose-only effect, or another doubt; inactive = no such curve, though single readings can be large; an effect the other way counts as inactive or inconclusive. % is set by controls: 0 for no effect and ±100 for the full control effect.
SMILES,FMDV inh,HCV inhibitor,HCMV inh,MARV entry inh,Lassa entry inh,FBPA Giardia inh
Fc1ccc(C(CCNCc2cccs2)c2ccco2)cc1 (centres undefined),62%,-4%,-16,7.9µM*,-1%,-7%
COc1ccc2c(c1)OC[C@H]1[C@H]2N2C(=O)[C@H](C)NC(=O)[C@@]2(C)[C@H]1c1ccccc1,-4%,0%,-91*,.,.,.
COc1ccc(NC(=O)c2cccc(N3CCCS3(=O)=O)c2)cc1OC,3%,.,36,.,?,.
CC1=CC23C(=O)C(C=C(CO)[C@@H](O)[C@]2(O)[C@H]1O)[C@H]1[C@@H](C[C@H]3C)C1(C)C (some centres undefined),.,.,.,.,.,3%
COc1ccccc1Nc1nc(N2CCOCC2)nc(N2CCOCC2)n1,-6%,?,?,4µM*,-9%[46.1 µM],.
COc1ccc(-n2ccn(CC(=O)NCCc3ccccc3)c(=O)c2=O)cc1OC,-9%,.,1,.,25%[46.1 µM],.
COc1cccc(NC(=O)c2cnc(SCC(=O)N3CCOCC3)n(C)c2=O)c1,22µM*,.,17,.,8%[46.1 µM],.
COCCNC(=O)c1cccc(Nc2nc(-c3ccccc3)c3cc(Cl)ccc3n2)c1,?,10µM*,-33,5%,-1%,0%
COc1ccc(NS(=O)(=O)c2ccc(-c3cnc(C4CC4)o3)cc2)cc1OC,-20%,?,-74*,.,.,.
CCN(CC)c1ccc(NC(=O)C(Cc2ccccc2)NS(=O)(=O)c2ccc(Br)s2)c(C)c1 (centres undefined),28%,.,-10,13%[46.1 µM],1%[46.1 µM],.
Cc1ccccc1C(=O)Nc1cccc(NC(=O)c2ccc(C(C)(C)C)cc2)c1,-18%,.,12,.,?,.
COC(=O)C1CCN(Cc2ccc3c(c2)CN(C(=O)c2ccc4nc(C)c(C)nc4c2)CCO3)CC1,-1%,.,.,.,.,.
CCOc1ccc(C(=O)Nc2nc(C)c(C(=O)OC)s2)cc1,21%,18µM*,21,?,24%[46.1 µM],4%
O=C(Nc1ccccc1)N(Cc1cccs1)c1ccc(Cl)cc1,-12%,.,-25,?,18%[46.1 µM],.
COCCNc1ccnc(-c2ccccc2C(F)(F)F)n1,5%,.,.,.,.,-3%
Cc1c(Br)cccc1NC(=O)C1(C)CCN1C(C)C (centres undefined),-9%,.,-80*,.,.,.
CCOc1ccc(Br)cc1S(=O)(=O)Nc1cccc(S(=O)(=O)NC2=NCCC2)c1,34%,1%,-6,.,.,-4%
Cc1cc(C)c(S(=O)(=O)NCc2ccc3c(c2)CCN3C(=O)c2ccccc2)c(C)c1,?,.,-60*,.,6%[46.1 µM],.
CCOC(=O)CCN1C(=O)[C@@H]2[C@H]3[C@H](O)[C@H](O)CC(=NNC(=O)OCc4ccc(OC)cc4)[C@H]3CC[C@H]2C1=O,.,.,.,22%[14.2 µM],0.17µM*,.
Cc1cc(C)c2nc3sc(C(=O)N4CCOCC4)c(N)c3cc2c1,-46%,?,-94*,.,.,?
COc1ccc(C)cc1Nc1n[n+](-c2ccccc2)c(-c2cc(OC)c(OC)cc2Br)s1,-3%,-28%,7,.,.,?
COC(=O)c1ccccc1NS(=O)(=O)c1cc2c(cc1C)N(C)CCO2,79%,.,?,.,10µM*,.
O=C(Cc1c[nH]c2ccccc12)NNCc1ccc(N(CCCl)CCCl)cc1,-7%,?,?,1.6µM*,3.5µM*,.
COc1ccc(S(=O)(=O)N2CCC(Oc3ccc(-n4cnnn4)cc3)CC2)cc1OC,-29%,.,-64*,-18%[46.1 µM],-2%[46.1 µM],.
CCOc1ccc(/C=N/NC(=O)c2ccccc2Cl)cc1CN1CC2CC(C1)c1cccc(=O)n1C2 (centres undefined),-18%,2.5µM*,-4,-2%,.,.
SMILES,FMDV inh,HCV inhibitor,HCMV inh,MARV entry inh,Lassa entry inh,FBPA Giardia inh
CC1CC(N(C(=O)c2ccc(Cl)cc2)c2ccccc2)c2ccccc2N1C(=O)c1ccco1 (centres undefined),?,10µM*,-27,?,20µM*,-9%
CCCCc1ccc(Nc2cc(C)nc(-n3nc(C)cc3C)n2)cc1,-24%,.,-97*,.,?,.
Cn1c(=O)c2c(nc(Sc3ncccn3)n2Cc2ccc(Cl)cc2)n(C)c1=O,?,25µM*,-61*,.,.,-1%
CC(C)(CCl)C(=O)Nc1ccc(OC(F)(F)F)cc1,5%,-9%,-19,7%[46.1 µM],-10%[46.1 µM],-6%
C[C@]12N[C@@H](Cc3ccccc31)c1ccccc12,-15%,.,.,?,.,4%
COc1ccc(C#Cc2c(C=O)n(C)c3ccccc23)cc1,0%,10µM*,-10,.,.,.
CCN(CC)S(=O)(=O)c1cc(NC(=O)Cn2cnc3ccccc3c2=O)ccc1C,-28%,11µM*,-38,-29%,4%,7%
N=C(N)SCc1ccc(Cl)cc1Cl,?,11µM*,-34,?,?,-8%
COc1ccc(OC)c(C(c2nnnn2Cc2ccco2)N2CCN(C)CC2)c1 (centres undefined),-3%,5%,-30,.,.,-15%
CS(=O)(=O)c1ccc(C(=O)NCCN2C(=O)S/C(=C\c3cccnc3)C2=O)cc1[N+](=O)[O-],28µM*,?,-114*,10µM*,21µM*,-9%
COc1ccc(CCNC(=O)c2ccc(OCc3c(C)noc3C)cc2)cc1OC,?,?,-5,.,.,.
CCOC(=O)c1c(C)[nH]c(C(=O)OCC(=O)Nc2sccc2C(N)=O)c1C,16µM*,2.8µM*,-68*,2.2µM*,?,.
COc1ccc(OC2C=CC(C#Cc3ccccc3)OC2CO)cc1 (centres undefined),.,.,.,.,.,-1%[12.9 µM]
COc1ccc(-c2csc3ncnc(N4CCN(c5ccc(OC)cc5)CC4)c23)cc1,?,?,15,.,.,.
CCCCn1c(SCC(=O)Nc2cccc(OC)c2)nc2ccc(N3CCOCC3)cc2c1=O,-13%,8.9µM*!,-20,?,7%,?
COc1cc(C=C2CN(C)C(=O)C2=O)ccc1O,-8%,.,-2,.,.,.
Nc1ccc(C(=O)OCc2ccncc2)cc1[N+](=O)[O-],14%,9%,37,-2%[46.1 µM],8%[46.1 µM],5%
CSc1nnc2c(n1)C[C@H](c1ccccc1)[C@@H](C)[C@@H](C(=O)N1CCCC1)C2,.,.,.,14%[14.2 µM],.,.
COc1cc(/C=C(/C(=O)O)c2ccc(-c3ccccc3)cc2)cc(OC)c1OC,26%,-4%,-26,?,-10%[46.1 µM],-4%
O=C(CSc1nccc(-c2cccs2)n1)Nc1cccc(Cl)c1,-23%,?,-25,14%[14.2 µM],-28%,-5%

# Screens from PubChem.
